Lassa entry inh = inhibitors of Lassa virus binding or cell entry; Lassa virus pseudotype entry inhibition, cell reporter; Potency, µM (doses to about 37.9 µM), without a hit: at the top dose activity change, negative = inhibition, most hits filed as inhibitors; hit rate 1.2% among 300,000; AID 540256; calls by dose curve; tested in HEK293 cells; note: potency is the fitted concentration of half-maximal effect; % is set by controls: 0 for no effect and ±100 for the full control effect; nearly all actives have a fitted effect of over 50% in size
Marburg entry inh = Marburg virus entry inhibition; Marburg virus pseudotyped entry inhibition, cell reporter; Potency, µM (series often up to 37.8 µM), inactives show top-dose activity change, negative = inhibition, usual class: inhibitors; AID 540276; hit rate 1.8% among 300,000; calls by dose curve; tested in HEK293 cells; note: potency is the fitted concentration of half-maximal effect; % is set by controls: 0 for no effect and ±100 for the full control effect
HCV inh = inhibitors of hepatitis C virus infection | hit rate 3.4% among 340,000 | Huh7.5.1 HCVcc-Cre infection, luciferase reporter, 44 h | Potency, µM (doses to about 41.8 µM), without a hit: at the top dose activity change, negative = inhibition, usual class: inhibitors; active = well fitted inhibition curve with a large enough effect; inconclusive = small, poorly fitted or top-dose-only effect, or another doubt; inactive = no such curve, though single readings can be large or run the other way; note: potency is the fitted concentration of half-maximal effect; % is set by controls: 0 for no effect and ±100 for the full control effect
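Infectious HCVcc-Cre (~0.5 moi) was added to cells just after compound, with cells seeded 4 h earlier at 1,000 per well. Luciferase activity after 44 h culture reported infection; substrate was incubated 15 min at room temperature before reading.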
FMDV inh = foot and mouth disease virus antiviral activity | AID 1159524 | FMDV antiviral cell-based qHTS | hit rate 1.2% among 410,000 | Potency, µM (series often up to 57.9 µM), for the others: top-dose activity change, negative = inhibition, actives largely listed as inhibitors; calls by dose curve; tested in HEK293T cells; note: read-out not given here; potency is the fitted concentration of half-maximal effect; % is set by controls: 0 for no effect and ±100 for the full control effect; nearly all actives have a fitted effect of over 45% in size
SARS PLP yeast = SARS-CoV PLP inhibition in yeast; S. cerevisiae expressing SARS-CoV PLpro, growth rescue; Potency, µM (highest dose often 32.9 µM), for the others: at the top dose activity, positive = growth rescue, hits mostly activators; hit rate 0.19% among 330,000; calls by dose curve; note: potency is the fitted concentration of half-maximal effect; 0% is about no effect; nearly all actives have a fitted effect of over 55% in size
HCMV antiviral = blocks human cytomegalovirus replication | HFF cells, HCMV-luciferase reporter, 72 h; active compounds read low | activity change, negative = inhibition, % at 57.5 µM | hit rate 4.5% among 410,000 | AID 1259415; in the data active = activity change below about -60%; inconclusive = no clear call, values can overlap the other calls; inactive = above about -39%; note: % is set by controls: 0 for no effect and ±100 for the full control effect
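HFF cells seeded 16 h at 37C, treated with compounds, infected with luciferase-reporter HCMV at MOI 1 PFU/cell; luciferase read at 72 h post infection, normalized to buffer-only and Salinomycin controls.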
Numbers without * were called inactive; ! = repeats disagree; [ ] = remark or other dose. Most compounds without a hit are left out; they make up all but 8% or so of the library.

What do the screens show for `O=C1CCC2=C(O1)C(O)=C(O)CC2`?
Marburg entry inh: 8.0%

What do the screens show for `Cc1nc(Nc2ccc(Cl)cc2)c(C#N)c(=O)[nH]1`?
HCV inh: -18.3%; FMDV inh: -14.1%; SARS PLP yeast: -4.0%; HCMV antiviral: 55.2

How did Cc1cc(/C=C(/C#N)c2nc3ccccc3[nH]2)c(C)n1-c1cccc([N+](=O)[O-])c1 do in these assays?
Lassa entry inh: 10µM*; Marburg entry inh: inconclusive; HCV inh: inconclusive; FMDV inh: 0.0%; SARS PLP yeast: -9.8%; HCMV antiviral: -10.8

How did Cc1cccc(OCC(=O)NNc2c3ccccc3nc3ccccc23)c1 do in these assays?
Lassa entry inh: inconclusive; Marburg entry inh: inconclusive; HCV inh: 1µM*; FMDV inh: inconclusive; SARS PLP yeast: -5.4%; HCMV antiviral: -96.8*

How did CCN(Cc1ccncc1)Cc1nc(-c2ccc(C(=O)OC)cc2)no1 do in these assays?
Lassa entry inh: -14.2%; Marburg entry inh: inconclusive; HCV inh: -0.3%; FMDV inh: -20.5%; SARS PLP yeast: 0.5%; HCMV antiviral: -23.6

How did CC(C)c1ccc(NC(=S)N2CCCC(c3ccc(F)cc3)=N2)cc1 do in these assays?
Lassa entry inh: -23.9%[46.1 µM]; Marburg entry inh: 2.51µM*; HCV inh: 7.5%; FMDV inh: -10.5%; SARS PLP yeast: -3.6%; HCMV antiviral: -22.4

Results for CCN(c1ccccc1)c1nnc(NC(=O)Nc2cccc(Cl)c2C)s1 ?
Lassa entry inh: -12.2%[46.1 µM]; Marburg entry inh: inconclusive; FMDV inh: 0.0%; HCMV antiviral: 5.3

Results for CCC(=O)NC(c1cc(Cl)c2cccnc2c1O)C(C)C (stereo not drawn) ?
FMDV inh: -25.2%; SARS PLP yeast: 3.2%; HCMV antiviral: -95.6*

How did CCC(=O)N1CCC1(C)C(=O)Nc1ccc(OC(F)F)cc1 (stereo not drawn) do in these assays?
FMDV inh: -10.4%; HCMV antiviral: -63.3*

How did CCCc1cc(N2CCN(c3ccccc3)CC2)n2cnnc2n1 do in these assays?
Lassa entry inh: -8.7%[46.1 µM]; Marburg entry inh: 4.0%[46.1 µM]; FMDV inh: inconclusive; HCMV antiviral: inconclusive

Results for CCN(Cc1ccncc1)Cc1ccc2c(c1)CN(C(=O)c1cccc3c(C)c(C)[nH]c13)CCO2 ?
FMDV inh: 5.2%

What do the screens show for `c1sc2[n+](c1C13CC4CC(CC(C4)C1)C3)CCS2`?
Lassa entry inh: 3.8%; Marburg entry inh: inconclusive; HCV inh: 1.1%; FMDV inh: inconclusive; SARS PLP yeast: -10.5%; HCMV antiviral: -63.8*

What do the screens show for `Cc1cccc(NC(=O)Cn2cc(C(=O)c3ccccc3)c3ccccc32)c1`?
Lassa entry inh: inconclusive; Marburg entry inh: inconclusive; FMDV inh: -21.4%; HCMV antiviral: -79.6*

Results for CCOC(=O)c1ccc(N2C(=O)c3n[nH]c(-c4ccco4)c3C2c2cccc(F)c2)cc1 (stereo not drawn) ?
Lassa entry inh: inconclusive; Marburg entry inh: inconclusive; FMDV inh: inconclusive; HCMV antiviral: -97.9*

Results for COc1ccccc1-c1nccc(-n2ccnc2)n1 ?
FMDV inh: 5.1%

Results for COC(=O)Cc1ccc(NC(=S)N2CCN(c3cccc(O)c3)CC2)cc1 ?
Lassa entry inh: -12.4%; Marburg entry inh: -27.3%; HCV inh: inconclusive; FMDV inh: inconclusive; SARS PLP yeast: 2.4%; HCMV antiviral: -63.9*

How did CCCC(C)C(=O)Nc1cc([N+](=O)[O-])ccc1Cl (stereo not drawn) do in these assays?
Lassa entry inh: 3.6%[46.1 µM]; Marburg entry inh: 5.3%[46.1 µM]; HCV inh: -20.1%; FMDV inh: 0.0%; SARS PLP yeast: 2.5%; HCMV antiviral: inconclusive

How did COc1ccc2cc3cc(C(=O)Nc4ccccc4N4CCN(C)CC4)oc3nc2c1 do in these assays?
Lassa entry inh: 13.3%; Marburg entry inh: -16.5%; HCV inh: 10µM*; FMDV inh: inconclusive; SARS PLP yeast: -3.0%; HCMV antiviral: -22.3

What do the screens show for `O=C(NCCCN1CCOCC1)/C(=C/c1ccc(-c2cccc([N+](=O)[O-])c2)o1)NC(=O)c1ccccc1`?
FMDV inh: -25.9%; HCMV antiviral: 18.2

What do the screens show for `CC[n+]1c(/C=C/N(C)c2ccccc2)sc2ccc(Cl)cc21`?
Lassa entry inh: inconclusive; Marburg entry inh: 2.91µM*; HCV inh: inconclusive; SARS PLP yeast: 0.9%; HCMV antiviral: -96.6*

What do the screens show for `CCCCn1c2nc3ccccc3nc2c2c(=O)n(CC(C)C)cnc21`?
HCV inh: -11.9%; FMDV inh: -4.8%; HCMV antiviral: -62.2*

How did COc1cc2c(=O)c(S(=O)(=O)c3ccc(F)cc3)cn(Cc3ccccc3C)c2cc1OC do in these assays?
Lassa entry inh: -27.7%[46.1 µM]; Marburg entry inh: -0.8%[46.1 µM]; FMDV inh: -14.8%; HCMV antiviral: 4.7

How did COc1ccc(/C=C/c2cc[n+](C(=O)Cc3ccccc3)cc2)cc1 do in these assays?
Lassa entry inh: -28.0%; Marburg entry inh: -27.9%[46.1 µM]; HCV inh: -25.0%; FMDV inh: inconclusive; SARS PLP yeast: -3.3%; HCMV antiviral: -107.8*

How did CC(NC(=O)CSc1nc2sc3c(c2c(=O)n1-c1ccccc1)CCCC3)c1ccccc1 (stereo not drawn) do in these assays?
Lassa entry inh: inconclusive; Marburg entry inh: inconclusive; HCV inh: 0.8%; SARS PLP yeast: -2.0%; HCMV antiviral: -80.7*

How did Cc1cc(-c2ccccc2)cc(-c2ccccc2)[n+]1CCc1ccccc1 do in these assays?
HCV inh: inconclusive; FMDV inh: 20µM*; SARS PLP yeast: 2.0%; HCMV antiviral: -97.9*

What do the screens show for `Nc1ccn(CC(=O)NCc2ccccc2)c(=O)n1`?
HCV inh: 21.2%; FMDV inh: -3.6%; SARS PLP yeast: 2.0%; HCMV antiviral: 23.0

How did CCn1cc(C(=O)NCCCN(CC(C)C)CC(C)C)c(=O)c2cc(S(=O)(=O)N3CCc4ccccc4C3)ccc21 do in these assays?
Lassa entry inh: -4.6%[46.1 µM]; Marburg entry inh: 22.1%[46.1 µM]; FMDV inh: -14.1%; HCMV antiviral: -1.9

How did N/C(=N\OC(=O)c1ccccc1Cl)c1ccccn1 do in these assays?
Lassa entry inh: 2.06µM*; Marburg entry inh: inconclusive; HCV inh: 21.2%; FMDV inh: -89.4%; SARS PLP yeast: -17.7%; HCMV antiviral: 25.1

Screens as filed in PubChem BioAssay.
